# PubChem BioAssay (NCATS)
# A number with no mark means an inactive call. Inconclusive results are not listed. Activity calls are given as the source filed them. Unless noted, calls follow the shape of the dose curve; as a rule, active = well fitted curve in the direction sought with a large enough effect; inconclusive = small, poorly fitted or top-dose-only effect, or another doubt; inactive = no such curve, though single readings can be large; an effect the other way counts as inactive or inconclusive.
# Key:
# [1] = qHTS to identify inhibitors of the type 1 interferon - major histocompatibility complex class I in skeletal muscle: primary screen against the NCATS LOPAC collection (AID 1347405)
# In short: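 Cells: C25cl48 human myoblasts, HiBiT-tagged HLA-B*08:01, stimulated with IFN-beta 4.0 ng/ml. Compounds are titrated 1:4.3 over 7 points from 46 uM final and incubated 24 hrs; endogenous MHC class I is quantified by HiBiT lytic luminescence.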
# [2] = qHTS for inhibitors of adenylyl cyclases using a fission yeast platform: a pilot screen against the NCATS LOPAC library (AID 1347410)
# In short: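 Read-out: fbp1-GFP fluorescence by laser scanning cytometry (488 nm laser), a gain of signal when AC/cAMP-PKA signalling is inhibited. Strain CHP2027 expressing AC9, GNAS and PDE4D2; compounds at up to 57 µM; 18 h, 30C.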
# [3] = qHTS to identify inhibitors of the type 1 interferon - major histocompatibility complex class I in skeletal muscle: primary screen against the NCATS Pharmaceutical Collection (AID 1347407)
# In short: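 HLA-B HiBiT myoblasts, dexamethasone-free growth medium + 4 ng/ml IFN-b; compounds pinned 1 h after seeding, […] from 46 uM; 24 h, 37 C, 5% CO2; lytic HiBiT detection, 10 min RT, luminescence.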
# [4] = biological target: Protein phosphatase 1D (Homo sapiens) (UniProt O15297); assay: RapidFire Mass Spectrometry qHTS Assay for Modulators of WT P53-Induced Phosphatase 1 (WIP1) (AID 1347424)
# In short: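 WIP1 (10 nM final) was preincubated 1 h at room temperature with compounds in Tris-HCl pH 7.5, 30 mM MgCl2, TCEP, EGTA, BSA; 2 uM VEPPL-pS-QETFS phosphopeptide was added for 5 min, quenched with formic acid, and dephosphorylated product quantified by RapidFire MS.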
# [5] = qHTS for Inflammasome Signaling Inhibitors: IL-1-beta AlphaLISA screen against the NCATS CANVASS Library (AID 1347379); details: outcome: at 57.5 µM (top of the series)
# In short: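 Human THP-1 cells were pretreated 1 hr at 37 °C with compounds (up to 57.5 uM final), then stimulated with LPS (250 ng/mL final) and ATP (1.25 mM final). Secreted IL-1B was read by AlphaLISA after 16 hr.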
# [6] = qHTS for Antimalaria activity screened against the NCATS CANVASS Library (AID 1347380)
# In short: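 Growth inhibition of asexual erythrocytic P. falciparum Dd2 was quantified by SYBR Green DNA staining. Cultures grew 72 h with compound (11-point series) in hypoxic gas at 37C; lysis and staining lasted 18 h.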
# [7] = Inflammasome Signaling qHTS Counterscreen: IL-1-beta AlphaLISA counterscreen against the NCATS CANVASS Library (AID 1347381)
# In short: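 To flag interference with the AlphaLISA read-out, a known amount of purified IL-1-beta (4 pg) replaced cell supernatant. Detection used anti-IL-1-beta acceptor beads, biotinylated antibody and streptavidin donor beads at room temperature.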
# [8] = Cytotoxicity qHTS for assessment of Hepg2 cells membrane integrity screened against the NCATS CANVASS Library (AID 1347387)
# In short: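 Fluorescence proportional to lysed-cell number, from LDH leaking out of HepG2 cells exposed 5 hr at 37C to 0.59 nM - 46 uM compound (11-point qHTS), is measured after 10 min with CytoTox-ONE.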
# [9] = qHTS for Activators of p53 Stress Response Pathway screened against the NCATS CANVASS Library (AID 1347388)
# In short: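 p53RE-bla HCT-116 cells (4000/well) were plated 5 h at 37C, exposed to compounds for 16 h at 37C over an 11-point concentration series, then loaded with CCF4 for 2 h at room temperature; 460/530 nm emission ratio read.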
# [10] = qHTS assay for small molecule disruptors of mitochondrial membrane potential screened against the NCATS CANVASS Library (AID 1347389)
# In short: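 Compounds tested in 11-point qHTS series on HepG2 cells for 1 hr; membrane-potential dye added for 30 min at 37C. Lower red-to-green ratio indicates loss of potential.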
# [11] = Secretion counterscreen for inhibitors of the SERCaMP assay screened against the NCATS CANVASS Library (AID 1347390)
# In short: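 Luminescence from constitutively secreted GLuc in SH-SY5Y-GLuc STOP cells, read after coelenterazine addition, served as read-out. Compounds tested 0.001 - 77 uM for 20 h at 37C; Brefeldin A as positive control.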
# [12] = qHTS for activators of Nrf2/ARE signaling pathway screened against the NCATS CANVASS Library (AID 1347391)
# In short: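 Cells carrying an ARE-driven beta-lactamase reporter (HepG2 background) are dosed for 16 h, then stained with CCF4. Cell viability in the same wells is measured by CellTiter-Glo luminescence.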
# [13] = qHTS for activators of dead-cell proteases activity screened against the NCATS CANVASS Library (AID 1347392)
# In short: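 HepG2 cells (2000/well) attached 18 h at 37C, then exposed 5 h to compounds (11-point qHTS). Dead-cell protease activity read as luminescence from cell-impermeant AAF-aminoluciferin substrate after 15 min at room temperature.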
# [14] = qHTS for inhibitors of ER calcium dysfunction: SERCaMP assay screened against the NCATS CANVASS Library (AID 1347393)
# In short: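 qHTS in SH-SY5Y reporter cells: 16 h compound pretreatment, 4 h thapsigargin, then secreted Gaussia luciferase measured by luminescence.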
# [15] = Vero-766 cells viability qHTS against the NCATS CANVASS Library: Counterscreen for Zika virus inhibition assay (AID 1347394)
# In short: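 CellTiter-Glo luminescence, lower signal indicating cytotoxicity. Vero 766 cells without Zika virus, 1000 cells/well, plated overnight, then treated 72 h at 37C across an 11-point series.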
# [16] = qHTS for inhibitors of Wild type Zika virus screened against the NCATS CANVASS Library (AID 1347396)
# In short: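 Protection against wild-type Zika cytopathic effect is measured in African green monkey Vero 766 cells exposed to an 11-point compound series. Surviving cells are quantified by CellTiter Glo luminescence after 72 h.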
# [17] = Viability qHTS for inhibitors of the SERCaMP assay screened against the NCATS CANVASS Library (AID 1347400)
# In short: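 Cytotoxicity counter-screen: ATP content (CellTiter-Glo luminescence) of SH-SY5Y-GLuc SERCaMP MJH297 cells after 48 h at 37C with compounds in an 11-point qHTS series.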
# [18] = Redox Reaction Profiling qHTS: Assay Interference Panel against the NCATS CANVASS Library (AID 1347401)
# In short: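 Resazurin (5 uM) conversion to resorufin measured with 200 uM DTT in 50 mM HEPES pH 7.3, 50 mM NaCl. Compounds tested in 11-point qHTS series. Fluorescence (ex 525/em 598 nm) read before and after 15 min dark incubation.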
# [19] = qHTS for inhibitors of Rabies Virus screened against the NCATS CANVASS Library (AID 1347402; calls by dose curve)
# [20] = qHTS to identify inhibitors of the type 1 interferon - major histocompatibility complex class I in skeletal muscle: primary screen against the NCATS Mechanism Interrogation Plate v5.0 (MIPE) Libary (AID 1347411)
# In short: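 Cells were genome-edited human myoblasts carrying a HiBit tag on endogenous HLA-B. They were treated with IFN-beta (4.0 ng/ml) and titrated compounds (top 46 uM) for 24 hrs before lytic HiBiT detection.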
# Protein phosphatase 1D (Homo sapiens), sequence (O15297 whole entry, looked up): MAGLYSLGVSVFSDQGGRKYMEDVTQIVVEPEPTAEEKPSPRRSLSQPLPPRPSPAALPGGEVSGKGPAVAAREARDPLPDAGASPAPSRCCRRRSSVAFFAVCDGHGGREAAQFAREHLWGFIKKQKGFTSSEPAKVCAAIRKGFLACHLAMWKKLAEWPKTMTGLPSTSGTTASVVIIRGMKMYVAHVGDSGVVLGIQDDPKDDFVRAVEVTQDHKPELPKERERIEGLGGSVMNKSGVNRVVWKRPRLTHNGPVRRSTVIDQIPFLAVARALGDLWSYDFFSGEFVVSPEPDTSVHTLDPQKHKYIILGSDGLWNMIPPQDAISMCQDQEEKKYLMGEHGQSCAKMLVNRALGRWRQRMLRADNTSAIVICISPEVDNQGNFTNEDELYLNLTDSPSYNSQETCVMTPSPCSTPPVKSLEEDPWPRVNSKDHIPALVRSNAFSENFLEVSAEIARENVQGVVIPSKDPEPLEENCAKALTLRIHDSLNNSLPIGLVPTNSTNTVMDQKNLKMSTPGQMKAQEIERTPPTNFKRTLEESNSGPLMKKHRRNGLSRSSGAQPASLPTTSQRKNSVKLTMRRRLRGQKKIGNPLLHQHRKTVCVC
smiles,measurement,setting,value
NC(CCP(=O)(O)O)C(=O)O (stereo not given),Potency,[1],inactive
same,outcome,[2],inactive
CNCCc1c[nH]c2ccc(O)cc12,Potency,[1],inactive
same,outcome,[2],inactive
COc1cc(C(O)CN)ccc1O (stereo not given),Potency,[1],inactive
same,outcome,[2],inactive
O=C(Cc1ccc(Cl)c(Cl)c1)N1CCCCC1CN1CCCC1 (stereo not given),Potency,[1],inactive
same,outcome,[2],inactive
CCCN1CCC[C@H](c2cccc(O)c2)C1,Potency,[1],inactive
same,outcome,[2],inactive
NC1CCc2cc(O)c(O)cc2C1 (stereo not given),Potency,[1],inactive
same,outcome,[2],inactive
CC(Cc1ccc(O)cc1)NCC(O)c1cc(O)cc(O)c1 (stereo not given),Potency,[1],inactive
same,outcome,[3],inactive
same,outcome,[2],inactive
same,Potency,[4],inactive
O=C(O)[C@@H]1CCN1,Potency,[1],inactive
same,outcome,[2],inactive
C[N+](C)(C)CC(=O)O,Potency,[1],inactive
same,outcome,[2],inactive
NCc1cc(=O)[nH]o1,Potency,[1],inactive
same,outcome,[2],inactive
C[C@]12CCC3C(CC[C@H]4C[C@H](O)CC[C@]34C)C1CC[C@@H]2C(=O)CO (stereo not given in full),Potency,[1],inactive
same,outcome,[2],inactive
CNCCc1ccc(O)c(O)c1,Potency,[1],inactive
same,outcome,[2],inactive
CS(=N)(=O)CC[C@H](N)C(=O)O (stereo not given in full),Potency,[1],inactive
same,outcome,[2],inactive
C[C@@H](N)Cc1cnc[nH]1,Potency,[1],inactive
same,outcome,[2],inactive
c1ccc2sc(C3(N4CCCCC4)CCCCC3)cc2c1,Potency,[1],inactive
same,outcome,[2],inactive
CCCN(CCC)[C@@H]1CCc2ccc(O)cc2C1,Potency,[1],inactive
same,outcome,[2],inactive
NC(N)=NOCCC(N)C(=O)O (stereo not given),Potency,[1],inactive
same,outcome,[2],inactive
NCCc1c[nH]c2ccccc12,outcome,[5],inactive
same,outcome,[6],inactive
same,outcome,[7],inactive
same,outcome,[8],inactive
same,outcome,[9],inactive
same,outcome,[10],inactive
same,outcome,[11],inactive
same,outcome,[12],inactive
same,outcome,[13],inactive
same,outcome,[14],inactive
same,outcome,[15],inactive
same,outcome,[16],inactive
same,outcome,[17],inactive
same,outcome,[18],inactive
same,outcome,[19],inactive
same,Potency,[1],inactive
same,outcome,[2],inactive
c1ccc(C2(c3ccccc3)CC2C2=NCCN2)cc1 (stereo not given),Potency,[1],inactive
O=C(O)CC[N+](=O)[O-],Potency,[1],inactive
same,outcome,[2],inactive
CN1C2CCC1CC(OC(=O)c1cc(Cl)cc(Cl)c1)C2 (stereo not given),Potency,[1],inactive
same,outcome,[2],inactive
CC(=O)NCCc1c[nH]c2ccccc12,Potency,[1],inactive
same,outcome,[2],inactive
C[C@@H]1O[C@H](C[N+](C)(C)C)C[C@H]1O,Potency,[1],inactive
same,outcome,[2],inactive
C#CCOC(=O)C1=CCCN(C)C1,Potency,[1],inactive
same,outcome,[2],inactive
NC(CP(=O)(O)O)C(=O)O (stereo not given),Potency,[1],inactive
same,outcome,[2],inactive
C[C@]12N[C@H](Cc3ccccc31)c1ccccc12,Potency,[1],inactive
same,outcome,[2],inactive
O=C(O)Cc1cnc[nH]1,Potency,[1],inactive
same,outcome,[2],inactive
NC1CC1c1ccccc1 (stereo not given),Potency,[1],inactive
same,outcome,[2],inactive
NCCc1c[nH]c2ccc(O)cc12,outcome,[5],inactive
same,outcome,[6],inactive
same,outcome,[7],inactive
same,outcome,[8],inactive
same,outcome,[9],inactive
same,outcome,[10],inactive
same,outcome,[11],inactive
same,outcome,[12],inactive
same,outcome,[13],inactive
same,outcome,[14],inactive
same,outcome,[15],inactive
same,outcome,[16],inactive
same,outcome,[17],inactive
same,outcome,[18],inactive
same,outcome,[19],inactive
same,Potency,[1],inactive
same,outcome,[2],inactive
S=C(NC1CCCCC1)N1CCC(c2cnc[nH]2)CC1,Potency,[1],inactive
same,outcome,[2],inactive
CCCN(CCC)C1CCc2ccc(O)cc2C1 (stereo not given),Potency,[1],inactive
same,outcome,[2],inactive
Clc1cnc(Oc2ccc(Oc3ncc(Cl)cc3Cl)cc2)c(Cl)c1,Potency,[1],inactive
same,outcome,[2],inactive
Cn1cnc(CCN)c1,Potency,[1],inactive
same,outcome,[2],inactive
CCCCc1ccc(C(=O)O)nc1,Potency,[1],inactive
same,outcome,[2],inactive
CC(C)NC(C)Cc1ccc(I)cc1 (stereo not given),Potency,[1],inactive
same,outcome,[2],inactive
CC(C)Oc1cccnc1N(C)C1CCN(Cc2ccccc2)CC1,Potency,[1],inactive
same,outcome,[2],inactive
CC(=O)[C@H]1CCC2C3CC[C@H]4C[C@H](O)CC[C@]4(C)C3CC[C@@]21C (stereo not given in full),Potency,[1],inactive
same,outcome,[2],inactive
NC(=NCCC[C@H](N)C(=O)O)N[N+](=O)[O-],Potency,[1],inactive
same,outcome,[2],inactive
O=C1C(I)=CC(=C(c2cc(I)c(O)c(I)c2)c2ccccc2C(=O)O)C=C1I,outcome,[3],inactive
CC(C)NCC(O)c1ccc([N+](=O)[O-])cc1 (stereo not given),outcome,[3],inactive
same,Potency,[4],inactive
CC1=NN=C(c2ccc(N)cc2)c2cc3c(cc2C1)OCO3,Potency,[1],inactive
same,outcome,[2],inactive
CC[C@@]1(O)C(=O)OCc2c1cc1n(c2=O)Cc2cc3ccccc3nc2-1,Potency,[1],708 nM (active)
same,outcome,[2],inactive
same,Potency,[20],2080 nM (active)
